Assay results from the supplement of paper PMC9694430.

Tests used:
Assay in all cases: thermal shift delta Tm vs DMSO control; higher = stronger stabilization (binding)
Conditions in all cases: 12.5 µM; protein concentration 2 µM
LOC_OS01G01410-cb001 = system: LOC_OS01G01410-cb001
In short: (§1)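 Rice kinase domain constructs were expressed in E. coli, purified, and tested by differential scanning fluorimetry with compound added in DMSO. Each well of a 96-well plate held 19.5 μl of 2 μM kinase in 100 mM potassium phosphate pH 7.5, 150 mM NaCl, 10% glycerol and 5 × SYPRO Orange, and fluorescence was read from 25°C to 95°C at 0.05°C/s. The melting temperature shift is the mean of triplicates, taken against protein with DMSO alone after Boltzmann fitting.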

LOC_OS01G02750-cb003 = system: LOC_OS01G02750-cb003
In short: as §1

LOC_OS01G10900-cb004 = system: LOC_OS01G10900-cb004
In short: as §1

LOC_OS01G13800-cb001 = system: LOC_OS01G13800-cb001
In short: as §1

LOC_OS01G14860-cb001 = system: LOC_OS01G14860-cb001
In short: as §1

LOC_OS01G21960-cb002 = system: LOC_OS01G21960-cb002
In short: as §1

LOC_OS01G39600-cb002 = system: LOC_OS01G39600-cb002
In short: as §1

LOC_OS01G48390-cb002 = system: LOC_OS01G48390-cb002
In short: as §1

LOC_OS01G51400-cb002 = system: LOC_OS01G51400-cb002
In short: as §1

LOC_OS01G52050-cb004 = system: T1, LOC_OS01G52050-cb004
T1 sequence (whole entry): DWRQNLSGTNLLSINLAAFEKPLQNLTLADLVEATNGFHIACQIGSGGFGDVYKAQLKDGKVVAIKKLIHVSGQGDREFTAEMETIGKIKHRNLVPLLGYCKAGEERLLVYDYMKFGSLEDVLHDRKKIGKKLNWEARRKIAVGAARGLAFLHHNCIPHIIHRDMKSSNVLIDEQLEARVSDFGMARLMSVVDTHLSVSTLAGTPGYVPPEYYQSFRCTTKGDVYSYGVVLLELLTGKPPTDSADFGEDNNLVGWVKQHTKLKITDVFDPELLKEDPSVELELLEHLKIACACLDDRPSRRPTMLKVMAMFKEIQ
In short: as §1

Compound | thermal shift delta Tm (LOC_OS01G01410-cb001) | thermal shift delta Tm (LOC_OS01G02750-cb003) | thermal shift delta Tm (LOC_OS01G10900-cb004) | thermal shift delta Tm (LOC_OS01G13800-cb001) | thermal shift delta Tm (LOC_OS01G14860-cb001) | thermal shift delta Tm (LOC_OS01G21960-cb002) | thermal shift delta Tm (LOC_OS01G39600-cb002) | thermal shift delta Tm (LOC_OS01G48390-cb002) | thermal shift delta Tm (LOC_OS01G51400-cb002) | thermal shift delta Tm (LOC_OS01G52050-cb004)
O=C(O)c1ccc(Nc2ncc3c(n2)-c2ccc(Cl)cc2C(c2c(F)cccc2F)=NC3)cc1 | 1.36 °C | -0.24 °C | -0.28 °C | 0.41 °C | 0.03 °C | -0.02 °C | 0.1 °C | 0.02 °C | -0.16 °C | 0.07 °C
CCCCNc1ncc(C(=O)NCc2ccc(-n3ccnc3)cc2)c(NC2CCC(O)CC2)n1 (stereo not given) | 3.78 °C | 2.44 °C | 0.58 °C | -0.06 °C | 4.73 °C | 1.72 °C | 2.74 °C | 2.96 °C | 0.43 °C | 7.56 °C
O=C1Nc2ccccc2/C1=C1/Nc2ccccc2C1=O [Indirubin] | 1.5 °C | -0.12 °C | 3.43 °C | -0.14 °C | 3.18 °C | 0.67 °C | -4.22 °C | 0.94 °C | 0.43 °C | 0.55 °C
CO[C@H]1C[C@@H]2CC[C@@H](C)[C@@](O)(O2)C(=O)C(=O)N2CCCC[C@H]2C(=O)O[C@H]([C@H](C)C[C@@H]2CC[C@@H](OCCO)[C@H](OC)C2)CC(=O)[C@H](C)/C=C(\C)[C@@H](O)[C@@H](OC)C(=O)[C@H](C)C[C@H](C)/C=C/C=C/C=C/1C [Everolimus (RAD001)] | 1.13 °C | -1.72 °C | 0.03 °C | 0.16 °C | -0.41 °C | 0.16 °C | 0.54 °C | 0.33 °C | -0.03 °C | 0.35 °C
CC(=O)c1c(C)c2cnc(Nc3ccc(N4CCNCC4)cn3)nc2n(C2CCCC2)c1=O | 0.65 °C | 0.74 °C | 0.47 °C | -0.38 °C | 2.26 °C | 0.28 °C | 0.65 °C | 0.1 °C | 0 °C | 0.98 °C
Cc1ccc(NC(=O)c2ccc(CN3CC[C@H](N(C)C)C3)c(C(F)(F)F)c2)cc1Nc1nccc(-c2cncnc2)n1 [Bafetinib (INNO-406)] | 0.65 °C | 0.59 °C | 0.73 °C | 0.04 °C | 0.5 °C | 0.66 °C | -0.18 °C | 1.17 °C | 0.46 °C | 0.61 °C
C=CC(=O)N[C@H]1CCOC[C@H]1Nc1ncc2cc(-c3c(Cl)c(OC)cc(OC)c3Cl)ccc2n1 | 0.19 °C | -0.27 °C | 2.28 °C | -0.14 °C | 0.4 °C | 0.24 °C | -0.48 °C | 0.49 °C | -0.01 °C | 1.84 °C
CNc1nc(Nc2cn(C(C)(C)C#N)nc2C)ncc1C(F)(F)F | 0.23 °C | 1.65 °C | 0.23 °C | 0.93 °C | 0.11 °C | 1.18 °C | -0.3 °C | 0.76 °C | 0.31 °C | 0.37 °C
CO[C@H]1C[C@@H]2CC[C@@H](C)[C@@](O)(O2)C(=O)C(=O)N2CCCC[C@H]2C(=O)O[C@H]([C@H](C)C[C@@H]2CC[C@@H](O)[C@H](OC)C2)CC(=O)[C@H](C)/C=C(\C)[C@@H](O)[C@@H](OC)C(=O)[C@H](C)C[C@H](C)/C=C/C=C/C=C/1C [Rapamycin (Sirolimus)] | 0.87 °C | 0.22 °C | -0.07 °C | -0.01 °C | 0.33 °C | 0.21 °C | 0.05 °C | 0.16 °C | 0.12 °C | -0.13 °C
COc1cc(Nc2ncc3c(n2)-c2ccc(Cl)cc2C(c2c(F)cccc2OC)=NC3)ccc1C(=O)O [Alisertib (MLN8237)] | 0.87 °C | 0.27 °C | -0.01 °C | -0.04 °C | 0.35 °C | -0.3 °C | 3.62 °C | -0.18 °C | -0.33 °C | 0.48 °C
CC(C)NC[C@@H](C(=O)N1CCN(c2ncnc3c2[C@H](C)C[C@H]3O)CC1)c1ccc(Cl)cc1 [Ipatasertib (GDC-0068)] | 0.15 °C | 0.42 °C | 0.03 °C | 0.07 °C | 0.06 °C | 0.43 °C | 0.77 °C | -0.11 °C | 0.32 °C | 0.26 °C
COc1ccccc1-c1cc(Nc2cccc(CS(N)(=O)=O)c2)ncn1 | 0.57 °C | 1.83 °C | -0.11 °C | 0.56 °C | 1.07 °C | 1.02 °C | -0.27 °C | 0.79 °C | 0.36 °C | 0.9 °C
CNS(=O)(=O)Nc1nccc(Cc2c(C)c3ccc(Oc4ncccn4)cc3oc2=O)c1F | 0.15 °C | 1.63 °C | 0.11 °C | 0.82 °C | 0.18 °C | 0.68 °C | -0.07 °C | 0.47 °C | 0.47 °C | 0.66 °C
COc1cc2ncnc(Oc3ccc(CC(=O)Nc4cnn(C(C)C)c4)cc3)c2cc1OC | 0.27 °C | 0 °C | 0.09 °C | -0.43 °C | 0.03 °C | 0.08 °C | -1.25 °C | 0.97 °C | 0.22 °C | -0.1 °C
CCn1c(=O)c(-c2ccc(-c3cncs3)cc2Cl)cc2cnc(Nc3ccc(N4CCN(C)CC4)cc3)nc21 | 0.16 °C | -0.15 °C | 0.42 °C | 0.34 °C | 0.12 °C | 0.22 °C | -0.49 °C | -0.5 °C | 0.02 °C | -0.32 °C
Cc1nc(-c2cn3c(n2)-c2ccc(-c4cnn(C(C)(C)C(N)=O)c4)cc2OCC3)n(C(C)C)n1 [Taselisib (GDC 0032)] | 2.11 °C | -0.1 °C | 0.24 °C | 0.32 °C | -0.05 °C | 0.03 °C | -0.05 °C | 0.45 °C | 0.03 °C | 0.13 °C
C=CC(=O)Nc1cccc(Nc2nc(Nc3ccc(OCCOC)cc3)ncc2F)c1 | 3.05 °C | 0.97 °C | 1.01 °C | -0.85 °C | 3.77 °C | 2.29 °C | -1.51 °C | 1.44 °C | 0.59 °C | 3.59 °C
c1cncc(CN2CCC(n3ncc4c(N5CCOCC5)nc(-c5ccc6[nH]ccc6c5)nc43)CC2)c1 | 0.33 °C | -0.32 °C | 0.65 °C | 0.33 °C | 0.21 °C | 0.55 °C | 0.03 °C | 0.18 °C | 0.45 °C | -0.01 °C
OC1CCC(Nc2ncc3nc(Nc4c(F)cc(F)cc4F)n([C@H]4CCOC4)c3n2)CC1 (stereo not given in full) [Tanzisertib(CC-930)] | 0.32 °C | 0.43 °C | 0.32 °C | 0.7 °C | 0.73 °C | 0.08 °C | 0.06 °C | 0.2 °C | 0.08 °C | 2.88 °C
Oc1cc(CNC(=S)/C=C/c2cc(O)c(O)c(Br)c2)cc(O)c1O | 4.72 °C | 1.04 °C | -0.23 °C | 4.09 °C | 2.93 °C | 5.85 °C | 0.87 °C | 0.74 °C | 1.58 °C | 1.78 °C
